From publication PMC4336329 (PLoS ONE, 2015)
In all, about 310,000 compounds went through this assay and about 14,000 (4.5%) showed an effect of 50% or more. Effects have a minus sign here. The full list was thinned out, with strong results kept by preference.

target: human ether-à-go-go-related gene (hERG) potassium channel (human, UniProt Q12809); test: primary screen, population patch clamp on CHO cells stably expressing hERG; higher = less effect of the substance
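Note: peak tail current of the secondary pulse compared with the same well before compound.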

human ether-à-go-go-related gene (hERG) potassium channel, sequence (Q12809 whole entry, looked up): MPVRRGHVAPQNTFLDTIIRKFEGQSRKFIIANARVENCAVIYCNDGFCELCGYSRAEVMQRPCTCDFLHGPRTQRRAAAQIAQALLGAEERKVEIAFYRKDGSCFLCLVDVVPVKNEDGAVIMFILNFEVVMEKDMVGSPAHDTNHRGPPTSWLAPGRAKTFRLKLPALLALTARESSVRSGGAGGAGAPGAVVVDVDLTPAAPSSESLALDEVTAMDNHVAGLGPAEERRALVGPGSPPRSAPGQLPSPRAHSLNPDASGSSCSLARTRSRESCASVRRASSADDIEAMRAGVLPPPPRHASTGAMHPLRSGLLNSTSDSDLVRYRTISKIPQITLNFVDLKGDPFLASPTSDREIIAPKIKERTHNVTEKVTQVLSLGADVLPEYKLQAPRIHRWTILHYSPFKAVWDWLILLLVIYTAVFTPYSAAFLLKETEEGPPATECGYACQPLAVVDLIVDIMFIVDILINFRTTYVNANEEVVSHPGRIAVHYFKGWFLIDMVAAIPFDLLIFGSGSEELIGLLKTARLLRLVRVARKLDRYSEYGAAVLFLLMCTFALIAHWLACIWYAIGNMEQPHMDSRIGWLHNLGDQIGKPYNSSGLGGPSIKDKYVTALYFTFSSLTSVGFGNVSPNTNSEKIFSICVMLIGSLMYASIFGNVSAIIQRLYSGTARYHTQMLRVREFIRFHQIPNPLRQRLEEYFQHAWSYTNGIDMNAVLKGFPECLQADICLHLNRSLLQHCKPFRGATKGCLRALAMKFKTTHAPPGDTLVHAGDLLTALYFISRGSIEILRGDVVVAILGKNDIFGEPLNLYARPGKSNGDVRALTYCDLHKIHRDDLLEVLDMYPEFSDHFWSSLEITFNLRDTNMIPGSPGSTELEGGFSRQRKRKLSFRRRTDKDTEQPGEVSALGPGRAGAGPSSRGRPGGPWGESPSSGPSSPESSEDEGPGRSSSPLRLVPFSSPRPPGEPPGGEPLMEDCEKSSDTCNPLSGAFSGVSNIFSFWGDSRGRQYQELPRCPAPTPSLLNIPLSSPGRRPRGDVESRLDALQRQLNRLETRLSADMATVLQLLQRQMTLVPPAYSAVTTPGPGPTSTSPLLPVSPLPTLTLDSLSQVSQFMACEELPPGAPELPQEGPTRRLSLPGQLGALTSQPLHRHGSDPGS

| Structure (SMILES) | hERG current change (%, negative = inhibition) at 10uM [%] |
| --- | --- |
| CCOCCCn1c(SCC(=O)N(C)C2CCS(=O)(=O)C2)nc2ccccc2c1=O (stereo not drawn) | -37.5 |
| CN(C)CCNc1oc(-c2ccccc2Cl)nc1S(=O)(=O)c1ccccc1 | -35.7 |
| Cc1cc(N2CCN(C(c3ccccc3)c3ccccc3)CC2)n2ncnc2n1 | -5.7 |
| Cc1cccc(-n2c(SCC(=O)Nc3ccc4c(c3)OCO4)nnc2-c2ccoc2C)c1 | -0.162 |
| Cc1ccc(-c2cc(C(=O)NC3CCN(Cc4ccccc4)CC3)c3ccccc3n2)cc1 | 7.42 |
| CCOc1ccccc1N1CCN(Cc2cccc(OC)c2OC)CC1 | -17 |
| O=C(N/N=C/c1cc([N+](=O)[O-])c(N2CCOCC2)cc1N1CCOCC1)c1cccnc1 | -22.4 |
| CCOc1ccc(S(=O)(=O)N2CCCCC2)cc1NC(=O)CN1C(=O)NC(CC)(c2ccccc2)C1=O (stereo not drawn) | -15 |
| Cc1cc(N2CCN(C(=O)c3ccco3)CC2)n2nc(C)nc2n1 | -44 |
| COc1cccc(-c2ncc3ccccn23)c1.O=C(O)C(=O)O | -5 |
| CCN(CC)CCCn1c2c(c(SCC(=O)Nc3cccc4ccccc34)nc1=O)CCC2 | -56.6 |
| CN=C1S/C(=C\c2ccc(OCC(=O)OC)c(OC)c2)C(=O)N1C | 12.6 |
| COc1ccc(C(=O)C2CCCN(Cc3cn(C)nc3-c3ccccc3)C2)cc1F (stereo not drawn) | -72.4 |
| COC(=O)c1ccc2c(c1)C(C)(C)C(/C=C/c1ccc(OC)c(OC)c1OC)=[N+]2C.[I-] | -2.88 |
| Cc1nn(Cc2ccc(Cl)cc2Cl)c(C)c1NC(=O)C1C2CCC(O2)C1C(=O)O (stereo not drawn) | -9.88 |
| CCCC(=O)NNC(=O)Nc1ccccc1 | 19.8 |
| CCN(CC)S(=O)(=O)c1cccc(NC(=O)c2cncc(Br)c2)c1 | -69.9 |
| CCCCN(CCCC)C(=O)CSc1nnc(-c2cc(OC)c(OC)c(OC)c2)o1 | -58.5 |
| CCN1CCN(Cc2cccc(Oc3ccccc3)c2)CC1 | -35.9 |
| CCOC(=O)Cn1c(=N)n(CCOc2ccc(F)cc2)c2ccccc21.Cl | -65.8 |
| COc1cccc(N2CCN(C(=O)c3nc4nc(C)cc(C)n4n3)CC2)c1 | 7.28 |

| Structure (SMILES) | hERG current change (%, negative = inhibition) at 10uM [%] |
| --- | --- |
| O=C(O)CSc1nnc(Cc2ccccc2)n1-c1ccccc1 | 5.74 |
| COc1ccc(S(=O)(=O)N2CCN(CC(=O)Nc3ccccc3Cl)CC2)cc1 | -1.6 |
| O=C(O)C(=O)O.O=C(c1cccc(F)c1)N1CCN(Cc2cccc(Br)c2)CC1 | -48.6 |
| CCCOc1ccc(C(C(=O)OCCN(CC)CC)c2ccccc2)cc1.O=C(O)C(=O)O (stereo not drawn) | -43 |
| CCOc1ccc(N2C(=O)CC(N3CCN(c4ccc([N+](=O)[O-])cc4)CC3)C2=O)cc1 (stereo not drawn) | -28.3 |
| CCOc1ccc(NC(=O)NCCN2CCN(c3cccc(C)c3C)CC2)cc1 | -24.3 |
| COc1ccccc1NC(=S)NNC(=O)c1ccccc1Br | -70.9 |
| O=C(CSc1nc2ccccc2n1-c1ccccc1)Nc1ncc(Cl)cc1Cl | 12.1 |
| COc1ccc(CCC(=O)Nc2nc(C)c(C(=O)N(C)C)s2)cc1 | -2.23 |
| Cn1c(Cn2c(=O)sc3ccccc32)nnc1SCC(=O)NCc1ccccc1 | -0.25 |
| COc1cccc(/C=C/C(=O)OCC(=O)c2c[nH]c3ccccc23)c1OC | 9.29 |
| O=C(COC(=O)CNC(=O)c1ccc(Br)o1)Nc1ccccc1OC(F)F | -51.6 |
| CC1CCN(S(=O)(=O)c2c[nH]c(=O)[nH]c2=O)CC1 | 6.09 |
| CCN(CC)CCN=Cc1c(O)n(CCC2=CCCCC2)c(=O)[nH]c1=O | -65.6 |
| CNc1nc(NCc2ccccc2)c2ccccc2n1.Cl | -68.1 |
| O=C(/C=C/c1ccccc1)C1C(=O)c2ccccc2C1=O | -0.201 |
| CCOC(=O)c1cc(CC)sc1/N=C/C1C(=O)CCCC1=O | 10.9 |
| COc1ccccc1-c1cc2nc(C)c(CCC(=O)NCc3ccc(F)cc3)c(C)n2n1 | -49.7 |
| COC(=O)c1ccc(C)c(NC(=O)CN2C(=O)c3ccccc3S2(=O)=O)c1 | 6.46 |
| O=C(OCC1OC(Oc2ccc(O)cc2)C(O)C(O)C1O)c1ccccc1 (stereo not drawn) | 14.5 |
| CC(=O)Nc1ccc(OS(=O)(=O)c2ccc(Cl)cc2)cc1 | -24.5 |

| Structure (SMILES) | hERG current change (%, negative = inhibition) at 10uM [%] |
| --- | --- |
| C/C(Cn1cnc([N+](=O)[O-])n1)=N\NC(=O)c1cccc(F)c1 | 6.43 |
| COc1ccc(-c2cc(=NCC(=O)O)c3ccccc3o2)cc1.[O-][Cl+3]([O-])([O-])O | -31.5 |
| C/C(=N\Nc1nc(C(C)(C)C)cs1)c1ccccc1 | 16.4 |
| OCCNc1nc2nonc2nc1NCCO | 11 |
| CCOC(=O)c1[nH]c2cc(OC)c(OC)cc2c1NC(=O)c1ccc2c(c1)OCO2 | -4.45 |
| COc1cccc(NC(=O)CSc2nc3ccccc3c(=O)n2CCCC(=O)NCC2CCCO2)c1 (stereo not drawn) | -70.3 |
| COc1ccccc1CNC(=O)C1CC2Cn3c(nc4ccccc43)C2N1C (stereo not drawn) | -9.34 |
| CCc1nc(C)ccc1OCC(=O)NCCCN(C)C.O=C(O)C(=O)O | 4.48 |
| COc1ccc(NC(=O)Nc2ccc3nccnc3c2)cc1 | 2.71 |
| CCOc1ccc(CCN2CN(CC)CNC2=S)cc1OCC | -0.457 |
| Cc1cc(NCCCn2ccnc2)n2ncc(-c3ccc(Cl)cc3)c2n1 | -68 |
| Cc1ccc(C)c(S(=O)(=O)N2CCCC2CNC(=O)c2ccc([N+](=O)[O-])cc2)c1 (stereo not drawn) | -81.8 |
| O=C(Nc1ccc(C(=O)N2CCOCC2)cc1)c1cccs1 | 19.7 |
| COc1cc(NC(=O)Cn2cnc(S(=O)(=O)N3CCCCC3)c2)cc(OC)c1OC | 14.9 |
| O=C(NCC(=O)N1CCN(c2cccc(Cl)c2)CC1)c1ccc(Br)o1 | -78.4 |
| CCCC(=O)Nc1nnc(Cc2ccccc2)s1 | -0.72 |
| O=C(COC(=O)c1cc(S(=O)(=O)N2CCOCC2)ccc1F)Nc1ccc(Cl)cn1 | -37.4 |
| c1ccc(CN2CCN(Cc3c[nH]c4ccccc34)CC2)cc1 | -30.2 |
| CC(C)CCNC(=O)Cn1c(=O)oc2cc(S(=O)(=O)N3CC(C)CC(C)C3)ccc21 (stereo not drawn) | 13.3 |
| Cc1nn(Cc2ccccc2)c(C)c1C(=O)NCc1ccccc1 | 6.55 |
| COc1ccc(C(=O)N/N=C\C(C)=C\c2ccccc2)cc1OC | -61.4 |

| Structure (SMILES) | hERG current change (%, negative = inhibition) at 10uM [%] |
| --- | --- |
| CC(NC(=O)CN1CCN(CC(=O)Nc2ccccc2Cl)CC1)c1ccc(Br)cc1 (stereo not drawn) | -75.1 |
| Cc1cc(C)cc(NC(=S)N2CCN(c3ncccn3)CC2)c1 | 13 |
| COc1cc(CCC(=O)OCC(=O)Nc2ccc(Br)cc2F)cc(OC)c1OC | -11.6 |
| CCOC(=O)C1C(c2ccc(Cl)cc2)NC(=S)NC1(O)C(F)(F)F (stereo not drawn) | 16.7 |
| Cc1cc(S(=O)(=O)Nc2ccc(C(=O)NCC3(N(C)C)CCCCC3)cc2)ccc1F | -49.2 |
| Cc1nc(-c2cccnc2)sc1C(=O)N/N=C/c1ccccc1Cl | -75.5 |
| CCn1c(Cc2cccs2)nnc1SCC(=O)NC1CC1 | -1.49 |
| O=C(NCCOc1ccccc1)C1CCC(=O)N(CCc2ccccn2)C1 (stereo not drawn) | -11.9 |
| CCc1cccc2c(C(=O)COC(=O)c3nccnc3N)c[nH]c12 | -5.69 |
| O=S(=O)(c1ccc(S(=O)(=O)N2CCN(C/C=C/c3ccccc3)CC2)cc1)N1CCCC1 | 11.6 |
| O=C(Nc1nnc(-c2ccc(Cl)cc2)o1)c1ccc(N2C(=O)CCC2=O)cc1 | 12.9 |
| COC(=O)c1cccc(S(=O)(=O)N2CCOCC2)c1 | 6.61 |
| CNC(=S)NNC(=O)c1c(C)nc2cc(C)ccn12 | 7.15 |
| CCCC(=O)Nc1ccc(Oc2ccc(NC(=O)CCC)cc2)cc1 | 2.76 |
| CN(CC(=O)Nc1ccccc1Br)C(=O)CN1CCN(Cc2ccc(Cl)cc2)CC1 | -66.9 |
| CCOC(=O)c1sc2nc(CC(=O)OC)nc(NCc3ccc(Cl)cc3)c2c1C | -7.35 |
| CN(Cc1nc(-c2cccs2)no1)CC1(N2CCOCC2)CCCCC1 | -24.2 |
| Cn1c(-c2ccccc2)cnc1NCc1cc(Cl)ccc1O | 19.9 |
| c1ccc(-c2cnc(-c3ccccn3)nn2)cc1 | 18.6 |
| O=C1NC(=O)C2(CCC(C(=O)O)C2)N1 (stereo not drawn) | 19.3 |
| CC(OC(=O)Cn1cnc2c1c(=O)n(C)c(=O)n2C)C(=O)NCc1ccccc1 (stereo not drawn) | 3.36 |
